Our source for the outcome and AC50 values is PubChem BioAssay (EPA / NIEHS).

Assay [1] in a line: Tanguay_ZF_120hpf_MORT_legacy: (Legacy) Oregon State University Tanguay Lab 120 Hour Post-fertilization zebrafish Assay for Mortality (AID 2283633).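 As to AC50: fitted as increase in binary mortality versus DMSO negative control.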 In outline: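 Dechorionated Tropical 5D wild-type zebrafish embryos, one per well from 6 hpf, static exposure in 0.64% DMSO at 28C until 120 hpf. Mortality scored as binary by brightfield microscopy at 24 and 120 hpf.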
Assay [2] can be described thus: Tanguay_ZF_120hpf_YSE_legacy: (Legacy) Oregon State University Tanguay Lab 120 Hour Post-fertilization zebrafish Assay for Yolk Sac Edema (AID 2283634).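 As to AC50: actives raise the incidence of yolk sac edema above the DMSO baseline.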 In outline:
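Dechorionated Tropical 5D wild-type zebrafish embryos were exposed statically, one per well, from 6 to 120 hpf at 28C in 0.64% DMSO. Yolk sac edema was scored present/absent by brightfield at 120 hpf, and dead embryos were excluded.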

Assay [3] is described as follows: Tanguay_ZF_120hpf_AXIS_legacy: (Legacy) Oregon State University Tanguay Lab 120 Hour Post-fertilization zebrafish Assay for Body Axis Malformation (AID 2283635). The method in brief:
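Dechorionated wild-type Tropical 5D zebrafish embryos, one per well, statically exposed from 6 hpf to 120 hpf at 28C in 0.64% DMSO final. Body axis malformation scored present/absent by brightfield microscopy at 120 hpf; dead embryos excluded.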

The nature of assay [4]: Tanguay_ZF_120hpf_EYE_legacy: (Legacy) Oregon State University Tanguay Lab 120 Hour Post-fertilization zebrafish Assay for Eye Malformation (AID 2283636).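 Also: binary presence or absence of eye malformation scored by brightfield in 120 hpf larvae.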 The method in brief:
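Binary brightfield scoring of eye defects at 120 hpf after static exposure from 6 hpf of single pronase-dechorionated wild-type embryos (28C, 0.64% DMSO). Non-mortality endpoints omitted where embryos died; fit vs DMSO.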

A short description of assay [5]: Tanguay_ZF_120hpf_SNOU_legacy: (Legacy) Oregon State University Tanguay Lab 120 Hour Post-fertilization zebrafish Assay for Snout Malformation (AID 2283637). In outline:
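Binary snout-malformation call at 120 hpf in wild-type 5D embryos, chorion removed by pronase, under static exposure from 6 hpf at 28C (0.64% DMSO). Embryos dying by 24 or 120 hpf excluded.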

A short description of assay [6]: Tanguay_ZF_120hpf_JAW_legacy: (Legacy) Oregon State University Tanguay Lab 120 Hour Post-fertilization zebrafish Assay for Jaw Malformation (AID 2283638).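 As to AC50: active means more embryos with jaw malformation than DMSO controls.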 In outline: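 Dechorionated Tropical 5D wild-type zebrafish embryos, one per well, exposed statically from 6 hpf to 120 hpf at 28C in 0.64% DMSO. Jaw malformation was scored by brightfield microscopy as present or absent. It was not scored in dead embryos.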

Assay [7] in a line: Tanguay_ZF_120hpf_PE_legacy: (Legacy) Oregon State University Tanguay Lab 120 Hour Post-fertilization zebrafish Assay for Pericardial Edema (AID 2283640).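 As to AC50: potency for increased incidence of pericardial edema versus DMSO baseline.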 The method in brief: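 Tropical 5D wild-type zebrafish embryos were statically exposed until 120 hpf at 28C, with 0.64% DMSO final. Pericardial edema was scored by brightfield as present or absent; endpoints were not scored in dead embryos.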

A short description of assay [8]: Tanguay_ZF_120hpf_BRAI_legacy: (Legacy) Oregon State University Tanguay Lab 120 Hour Post-fertilization zebrafish Assay for Brain Malformation (AID 2283641). In outline: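 Tropical 5D wild-type zebrafish embryos exposed statically until 120 hpf at 28C, 0.64% DMSO final, sealed and dark. Brain malformation scored present/absent by brightfield at 120 hpf; dead embryos excluded. Trimethyltin chloride 5uM positive control.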

Assay [9] is described as follows: Tanguay_ZF_120hpf_SOMI_legacy: (Legacy) Oregon State University Tanguay Lab 120 Hour Post-fertilization zebrafish Assay for Somite Malformation (AID 2283647). The method in brief:
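Dechorionated Tropical 5D wild-type zebrafish embryos, one per well from 6 hpf, statically exposed at 28C to 120 hpf in 0.64% DMSO; somite malformation scored present/absent by brightfield; trimethyltin 5 uM positive control; dead embryos not scored.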

Assay [10] is described as follows: Tanguay_ZF_120hpf_PFIN_legacy: (Legacy) Oregon State University Tanguay Lab 120 Hour Post-fertilization zebrafish Assay for Pectoral Fin Malformation (AID 2283648).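 Also: each larva judged yes or no for fin defect by brightfield with dead larvae skipped.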 In outline:
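Pectoral fin malformation was recorded as a binary endpoint at 120 hpf in wild-type Tropical 5D larvae, which had been dechorionated and exposed statically from 6 hpf at 28C in 0.64% DMSO. Dead embryos were excluded.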

A short description of assay [11]: Tanguay_ZF_120hpf_CFIN_legacy: (Legacy) Oregon State University Tanguay Lab 120 Hour Post-fertilization zebrafish Assay for Caudal Fin Malformation (AID 2283649). In outline: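 Dechorionated Tropical 5D wild-type embryos, one per well from 6 hpf, static exposure to 120 hpf at 28C in 0.64% DMSO. Caudal fin malformation scored by brightfield as present/absent; not scored in dead embryos.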

The nature of assay [12]: Tanguay_ZF_120hpf_PIG_legacy: (Legacy) Oregon State University Tanguay Lab 120 Hour Post-fertilization zebrafish Assay for Pigmentation Malformation (AID 2283650). The method in brief: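 Pigment malformation recorded as a binary call at 120 hpf in zebrafish (Tropical 5D) exposed singly from 6 hpf after pronase dechorionation. Static, sealed, 28C exposure, 0.64% DMSO; mortality excludes scoring; positive-direction fit against DMSO.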

A short description of assay [13]: Tanguay_ZF_120hpf_CIRC_legacy: (Legacy) Oregon State University Tanguay Lab 120 Hour Post-fertilization zebrafish Assay for Circulatory Malformation (AID 2283651). In outline:
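Binary circulatory malformation call at 120 hpf by brightfield imaging of zebrafish larvae; chorion removed at 4 hpf, static exposure from 6 hpf in sealed dark plates at 28C, final DMSO 0.64%; non-mortality endpoints skipped if embryo died.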

Assay [14] in a line: Tanguay_ZF_120hpf_SWIM_legacy: (Legacy) Oregon State University Tanguay Lab 120 Hour Post-fertilization zebrafish Assay for Swim Bladder Malformation (AID 2283654).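 Also: swim bladder malformation in each larva scored yes or no under brightfield.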 The method in brief: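 Scoring is binary for swim bladder defects at 120 hpf, by brightfield inspection of zebrafish larvae. Embryos were exposed singly from 6 hpf after pronase dechorionation, at 28C with 0.64% DMSO; mortality excluded scoring.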

The nature of assay [15]: Tanguay_ZF_120hpf_TRUN_legacy: (Legacy) Oregon State University Tanguay Lab 120 Hour Post-fertilization zebrafish Assay for Truncated Body (AID 2283655). In outline:
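Dechorionated Tropical 5D wild-type embryos placed singly from 6 hpf and statically exposed to 120 hpf at 28C, final DMSO 0.64%. Truncated body scored as present/absent by brightfield; not scored in dead embryos.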

Assay [16] in a line: Tanguay_ZF_120hpf_NC_legacy: (Legacy) Oregon State University Tanguay Lab 120 Hour Post-fertilization zebrafish Assay for Notochord and Tail Malformation (AID 2283656). The method in brief:
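Binary scoring of notochord distortion by brightfield microscopy; embryos dying were not scored. Wild-type Tropical 5D embryos, chorion removed, exposed singly and statically from 6 to 120 hpf, 28C, sealed, 0.64% DMSO.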

The nature of assay [17]: Tanguay_ZF_120hpf_OTIC_legacy: (Legacy) Oregon State University Tanguay Lab 120 Hour Post-fertilization zebrafish Assay for Otic Vesicle Malformation (AID 2283639). The method in brief: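 Binary scoring of otic vesicle defects at 120 hpf in zebrafish (Tropical 5D) held under static exposure at 28C, sealed and shaded, with final DMSO 0.64%. Embryos dying by 24 or 120 hpf excluded; fitted positively against DMSO.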

SMILES strings stand for the structures. Records with an inconclusive call do not appear. Active and inactive are the calls of the source. The calls were made as follows: active = hit-call score of the fitted dose curve at least 0.9, where 1 is the maximum; inconclusive = response in the unintended direction; inactive = score below 0.9.

Take `C=CCC1=C(C)C(OC(=O)C2C(C=C(C)C)C2(C)C)CC1=O` (centres undefined): the outcome in [1], in assay [2], in assay [3], in [4], in assay [5] and in assay [6] was inactive. Besides, the outcome in assay [7], in assay [8], in assay [9], in assay [10], in assay [11] and in assay [12] was inactive. Also, the compound was called inactive in assay [13], in [14], in assay [15] and in [16].

By AC50 is commonly meant the concentration at which the activity in the assay is half-maximal. On to `CCc1nn(C)c(C(=O)NCc2ccc(C(C)(C)C)cc2)c1Cl`, for which the result in assay [1], in assay [3], in assay [4], in [17], in assay [8] and in [9] was inactive. Also, the call in assay [10], in [11], in assay [12], in [13], in assay [14] and in [15] was inactive. Moreover, in [16], the call was inactive. Also, the AC50 in assay [2] was 6 µM (active); in assay [5], 6.18 µM (active); in assay [6], 4.39 µM (active); in assay [7], 5.67 µM (active).

With `CCOP(=S)(OCC)SCn1c(=O)oc2cc(Cl)ccc21`, the outcome in assay [1], in assay [2], in assay [3], in assay [4], in [5] and in assay [8] was inactive. The outcome in [9], in assay [10], in assay [12], in [13], in [14] and in assay [15] was inactive.

For `N#Cc1cc(Br)c(O)c(Br)c1`, the call in [2], in assay [3], in [4], in [5], in assay [6] and in assay [7] was inactive. The compound was classed as inactive in [8], in [9], in assay [10], in [11], in [12] and in assay [13]. The result in assay [14], in [15] and in [16] was inactive.

Regarding `COc1ccc(C(c2ccc(OC)cc2)C(Cl)(Cl)Cl)cc1`, the call in [1], in assay [2], in assay [3], in [4], in assay [5] and in [6] was inactive. Moreover, the compound was called inactive in [7], in [8], in assay [9], in assay [10], in [11] and in [13]. Also, the compound was called inactive in assay [14] and in assay [15].

Take `CC(C)(C)c1ccc(CSc2cnn(C(C)(C)C)c(=O)c2Cl)cc1`: in [1], the AC50 was 25.1 µM (active). The result in [2], in assay [3], in assay [4], in [5], in assay [6] and in assay [7] was inactive. In addition, the outcome in assay [8], in assay [10], in assay [11], in assay [13], in assay [14] and in assay [15] was inactive. Also, the compound was called inactive in assay [16].

Regarding `CCOc1cc(Oc2ccc(C(F)(F)F)cc2Cl)ccc1[N+](=O)[O-]`, the compound was called inactive in assay [1], in assay [2], in assay [3], in [5], in assay [6] and in [7]. Further, the compound was called inactive in assay [9], in [10], in assay [11], in assay [14], in assay [15] and in [16].

In the case of `CC(C)Oc1cc(-n2nc(C(C)(C)C)oc2=O)c(Cl)cc1Cl`, the compound was classed as inactive in assay [1], in assay [2], in assay [3], in assay [4], in [5] and in assay [8]. In addition, the compound was called inactive in assay [10], in assay [11], in assay [13], in assay [14], in [15] and in [16].

With `CC1COC(Cn2cncn2)(c2ccc(Oc3ccc(Cl)cc3)cc2Cl)O1` (centres undefined), the outcome in [1], in assay [5], in assay [7], in [9], in [13] and in assay [14] was inactive. In addition, the outcome in assay [16] was inactive. Further, the AC50 was 8.51 µM (active) in assay [2], 26.6 µM (active) in assay [6] and 3.69 µM (active) in assay [10].

For the compound `Oc1ccccc1-c1ccccc1`, the compound was called inactive in assay [1], in [2], in [4], in assay [5], in assay [6] and in [7]. Also, the call in assay [8], in [9], in [10], in assay [11], in [12] and in [13] was inactive. The outcome in assay [14], in [15] and in assay [16] was inactive.

Regarding `CC1=C(C(=O)Nc2ccccc2)SCCO1`, the AC50 in [1] is 40.4 µM (active). For the same compound, the compound was called inactive in assay [2], in assay [3], in assay [5], in assay [6], in assay [7] and in assay [8]. Also, the compound was classed as inactive in assay [11], in [12], in assay [13], in [15] and in [16].

Turning to `COP(=S)(OC)Oc1nc(Cl)c(Cl)cc1Cl`, the compound was called inactive in [1], in assay [2], in assay [3], in assay [4], in assay [8] and in assay [9]. For the same compound, the compound was classed as inactive in assay [10], in assay [11], in [12], in [13], in assay [14] and in assay [15]. In addition, the result in assay [16] was inactive. In addition, the AC50 in [6] was 34 µM (active).

Take `CCCCNC(=O)n1c(NC(=O)OC)nc2ccccc21`: the call in assay [1], in assay [3], in assay [7], in [9], in [10] and in assay [11] was inactive. Further, the outcome in assay [13], in assay [14], in assay [15] and in assay [16] was inactive. Also, the concentration at half-maximal activity (AC50) is 52.3 µM (active) in assay [2]; 72.8 µM (active) in [4]; 56.7 µM (active) in assay [5]; 59.2 µM (active) in [6]; 27.9 µM (active) in assay [12].

Take `COP(N)(=O)SC` (centres undefined): the result in assay [1], in assay [2], in assay [5], in assay [7], in assay [8] and in assay [9] was inactive. In addition, the result in assay [11], in assay [12], in assay [13], in assay [14] and in assay [15] was inactive.
